This passage reports outcome results from PubChem BioAssay AID1053125 (Broad Institute, 2014).

Potency and affinity values are given separately. Active and inactive are the calls of the source.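 Rule for the calls: active = viability loss whose fitted half-maximal concentration is at most twice the top valid tested dose; inconclusive = flat curve with 30 to 70% loss, or poor fit; inactive = the rest.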

The test in a line: viability loss in HepG2 liver cells – cell-based, ATP luminescence, cherry-pick, set 6, cytotoxicity control, dose response (AID 1053125).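 Note: negative values mean loss of viability signal.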 To be noted: ATP luminescence (CellTiter-Glo), 72 h; series mostly up to 26 µM.
Consider `C=CCc1c(O)c(CC)cc2c(C)cc(=O)oc12`, for which the call was inactive. The value for `Cc1ccc(-c2nc3ccsc3c(=O)[nH]2)cc1` was “inactive”; that for `CCOc1ccccc1N=c1oc2cc(O)ccc2cc1C(=O)NCC1CCCO1` (stereo not given) was “inactive”; that for `CNC(=O)c1ccc(NC(=O)c2cccc(C(F)(F)F)c2)cc1` was “inactive”. The entry for `Cc1cccn2c(=O)c(/C=C(\C#N)C(N)=O)c(Oc3ccccc3)nc12` is “inactive”; for `Cc1c(O)ccc2cc(S(=O)(=O)c3ccccc3)c(=O)oc12` it is “inactive”. The entry for `N#C/C(=C\c1ccco1)C(=O)Nc1cccc2ncccc12` is “inactive”. `CC(=O)OC[C@@H]1CN(Cc2ccccc2)C[C@H](n2cnc3c(N(C)C(C)C)ncnc32)O1`: the call was inactive. The value for `CCOc1ccc(S(=O)(=O)Nc2ccc(C(=O)N(CC)CC(=O)NCc3cccs3)cc2)cc1` was “inactive”; that for `CN1CCN(c2nc3ccccn3c(=O)c2/C=C(\C#N)S(=O)(=O)c2ccccc2)CC1` was “inactive”.

In the case of `COc1cccc(N2CCN(C(=O)C3CCCN(S(=O)(=O)c4cnc[nH]4)C3)CC2)c1` (stereo not given), the outcome was inactive. The value for `Cc1ccc2nc3c(cc(C(N)=S)c(=N)n3CCCOC(C)C)c(=O)n2c1` was “inactive”; that for `O=C(Nc1ccc2c(c1)OCCO2)c1ccc(NC(=O)C2CCCO2)cc1` (stereo not given) was “inactive”; that for `COc1ccccc1C1C2=C(CC(C)(C)CC2=O)N(CC(=O)O)C2=C1C(=O)CC(C)(C)C2` was “inactive”. The entry for `COc1ccc(CCNC(=O)c2cc(S(=O)(=O)N3CCCCC3)c[nH]2)cc1OC` is “inactive”; for `C=Cc1ccc(Cn2c(C)c(C(=O)NCc3cccc(C)c3)sc2=O)cc1` it is “inactive”; for `O=c1[nH]c(=O)c2nc(-c3ccc(Cl)cc3)cnc2[nH]1` it is “inactive”. Turning to `COc1ccc(C(=O)Oc2cc(N)n(S(=O)(=O)c3ccccc3)n2)cc1`, the result was inactive. The entry for `Cc1c(C(=O)NCc2cccc([N+](=O)[O-])c2)sc(=O)n1Cc1cccc(F)c1` is “inactive”; for `O=C(NCc1ccc(F)cc1)C1CCCN1C(=O)Nc1cccc(F)c1` (stereo not given) it is “inactive”. The value for `Nc1ccc2nc(-c3ccccc3)cnc2c1` was “inactive”.

Take `COCCNC(=O)c1cc2c(=O)n3cccc(C)c3nc2n(Cc2ccncc2)c1=N`: the call was inactive.

Take `CCOc1ccc(C(=O)c2cc3ccc(O)cc3oc2=O)cc1`: the compound was classed as inactive. The value for `CCN(CC)Cc1c(O)c(Cl)cc2c(C)cc(=O)oc12` was “inactive”.

Consider `COc1ccc(C2C3=C(CC(C)(C)CC3=O)N(C)C3=C2C(=O)CC(C)(C)C3)cc1`, for which the call was inactive. The value for `O=C(O)[C@@H]1CCCN1S(=O)(=O)c1cccc(S(=O)(=O)N2CCC[C@H]2C(=O)O)c1` was “inactive”.

For the compound `COc1ccccc1NS(=O)(=O)c1cc(NC(=O)CCNC(C)=O)ccc1C`, the compound was classed as inactive. The entry for `CCOc1ccc2nc(NCCCNC(=O)c3cc(OC)c(OC)c(OC)c3)c(C#N)cc2c1` is “inactive”; for `CC1CC(C)CN(CCCNC(=O)CCC(=O)N2CC(C)Oc3ccccc32)C1` (stereo not given) it is “inactive”; for `CC(C)CCn1c(CN2CC(C)OC(C)C2)nc2c1c(=O)n(C)c(=O)n2C` (stereo not given) it is “inactive”. The entry for `CCCCN(CCCC)CC(O)Cn1c2ccccc2c(=O)c2ccccc21` (stereo not given) is “inactive”; for `NC(=O)c1cc([N+](=O)[O-])ccc1NCc1cccnc1` it is “inactive”. The entry for `CCN(CC)CCNC(=O)c1sc2nc(-c3ccccc3)cn2c1C` is “inactive”. Consider `O=C(O)c1ccc(N2N=C(c3ccccc3)CC2c2ccccc2)cc1` (stereo not given), for which the call was inactive. The entry for `CN1CCc2c(sc(NC(=O)C3CCCCC3)c2C(N)=O)C1` is “inactive”.
